Source: PubChem
Hits are enriched below; roughly 4.5% of the tested compounds scored in any of these assays.
dFosB act: activators of mouse delta FosB homodimer | activation, % at 25 µM | 340,000 tested, 0.99% active | purified delta FosB, TAMRA-CDK5 oligo fluorescence polarization; percent of positive-control signal above neutral wells | AID 493131;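 active = mean activation above about 17%, with every replicate also reaching it, limit read from the data, passing the limit was not always enough; inconclusive = only one of the two conditions met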
Target sequence (P13346 whole entry, looked up): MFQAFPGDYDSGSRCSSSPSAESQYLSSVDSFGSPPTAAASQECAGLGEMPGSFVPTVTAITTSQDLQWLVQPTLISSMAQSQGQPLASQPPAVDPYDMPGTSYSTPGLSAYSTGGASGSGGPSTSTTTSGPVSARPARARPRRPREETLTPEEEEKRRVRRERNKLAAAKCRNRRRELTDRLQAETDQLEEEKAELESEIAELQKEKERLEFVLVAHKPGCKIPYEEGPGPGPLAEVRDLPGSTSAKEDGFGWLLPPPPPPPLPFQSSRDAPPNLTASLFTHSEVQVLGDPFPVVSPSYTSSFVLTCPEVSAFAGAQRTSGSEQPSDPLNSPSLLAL
EBNA-1 inhibitor: blocks EBNA-1 binding to DNA. inhibition, % at 14.8 µM. AID 1950. 300,000 tested, 0.34% active. EBNA-1 DNA binding, fluorescence polarization; in the data active = inhibition above about 28%
ZTA DNA inh: blocks Epstein-Barr virus ZTA, an EBNA-1 counter-screen; ZTA-DNA binding, fluorescence polarization; AID 2234; 320,000 tested, 0.15% active; P03206; inhibition, % at 11 µM; in the data active = inhibition above about 33%
Target sequence (P03206 whole entry, looked up): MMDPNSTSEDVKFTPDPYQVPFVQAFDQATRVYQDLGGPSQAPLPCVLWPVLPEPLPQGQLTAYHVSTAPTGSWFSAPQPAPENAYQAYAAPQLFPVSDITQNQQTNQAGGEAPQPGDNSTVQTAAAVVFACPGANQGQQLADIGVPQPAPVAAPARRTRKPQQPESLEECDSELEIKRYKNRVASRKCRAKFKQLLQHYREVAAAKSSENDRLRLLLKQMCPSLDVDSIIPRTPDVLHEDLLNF
GRIN3A LBD mod: NR3A (human) ligand-binding domain modulation; NR3A LBD differential scanning fluorimetry, Tm shift; 0% = protein alone, 100% = glycine-bound protein; Tm shift relative to glycine control, % at 25 µM; 340,000 tested, 2.5% active;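 active = melting temperature shift of at least 10% of the positive control shift, at one fixed dose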
Rpn11 inh: Rpn11 (human) deubiquitinase inhibition. inhibition, % at 20 µM. O00487. human 26S proteasome, Ub4-pepOG fluorescence polarization; 20S core pre-blocked with epoxomicin. 360,000 tested, 0.59% active;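 active = inhibition at 20 µM, scaled to each plate's controls, above about 33%, limit read from the data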
TPT1 inhibitor: blocks Candida albicans tRNA 2'-phosphotransferase | recombinant caTPT1, FP RNA substrate dephosphorylation | inhibition, % at 5 µM | 300,000 tested, 0.81% active | AID 1962;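 active = inhibition above the mean of all tested compounds plus 3 SD, set per screening campaign, cut at about 24% in these data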;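 note: plate controls were DMSO alone for no effect and ferristatin control at 100 nM for full effect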
An asterisk follows results filed as active; ? = inconclusive; / = not tested or not shown; + = active, no number.

SMILES	dFosB act	EBNA-1 inhibitor	ZTA DNA inh	GRIN3A LBD mod	Rpn11 inh	TPT1 inhibitor
COc1ccc(CN=C2NC(=O)CC(C(=O)Nc3cc(C)cc(C)c3)S2)cc1 (stereo unspecified)	-3	3	2	0	2	-3
Cc1ccc(OCCCC(=O)Nc2ccc(S(=O)(=O)N3CCOCC3)cc2)cc1	-13	/	-11	28*	-1	/
CCOC(=O)/C(C#N)=C/c1ccc(OC(=O)c2ccco2)c(OCC)c1	-4	0	0	10*	5	-3
COc1cccc(C(=O)COc2ccc(NC(=O)c3ccccc3)cc2)c1	-1	/	/	11*	-4	/
Cc1noc(C)c1C(=O)N1CCC1(C)C(=O)NS(=O)(=O)c1ccccc1C(F)(F)F (stereo unspecified)	/	/	/	/	-5	/
O=C(Nc1ccc(-c2noc(-c3ccccc3F)n2)cc1)c1cccs1	0	-8	-9	29*	-8	3
C=CCn1c(SCC(=O)Nc2ccc(O)cc2)nc2sc(CC)cc2c1=O	0	1	-3	33*	5	-2
O=S(=O)(Nc1ccc(-c2csc(-c3ccccc3)n2)cc1)c1ccccc1	-4	6	-7	20*	-19	1
Cc1ccc(N2C(=O)NC(NS(=O)(=O)c3ccccc3)(C(F)(F)F)C2=O)cc1C (stereo unspecified)	7	6	1	2	-9	5
COc1cc2c3nnc(-c4ccc(F)cc4)c-3cn(Cc3cccc(F)c3)c2cc1OC	38*	7	10	1	/	5
CC(C)C(c1nnnn1Cc1ccc2c(c1)OCO2)N1CCN(C)CC1 (stereo unspecified)	-4	-11	-5	1	-6	1
COc1cccc(/C=N/NC(=O)N/N=C/c2cccc(OC)c2O)c1O	-4	-6	-11	35*	-1	0
O=C(CCSc1ccccc1)NCC1CCCO1 (stereo unspecified)	6	5	1	17*	2	-4
CNC(=S)N(Cc1ccc(OC)cc1)C1CC(=O)N(c2ccc(OC)cc2)C1=O (stereo unspecified)	-10	-1	1	18*	-2	0
COc1ccc(NC(=O)c2cccc([N+](=O)[O-])c2)cc1	3	-3	-13	-7	1	0
Cc1cccn2c(=O)c3cc(S(=O)(=O)c4ccccc4)c(=N)n(Cc4ccco4)c3nc12	-12	-17	-1	0	6	6
Cc1ccc(N2C(=O)C3N=NN(CC(=O)N4N=C(c5ccccc5)CC4c4ccccc4)C3C2=O)cc1 (stereo unspecified)	-1	-9	9	2	18	2
CCc1ccc(C(=O)Cn2ccsc2=N)cc1	-2	4	1	39*	6	-4
CCOC(=O)C1=C(c2ccccc2)NC(=S)NC1c1ccc(C)c([N+](=O)[O-])c1 (stereo unspecified)	5	24	11	-7	2	2
Cc1ccc(CNC(=O)c2ccc(C)c(S(=O)(=O)N3CCCCC3)c2)cc1	-3	/	-10	0	-6	/
Cc1c(CCC(=O)O)c(=O)oc2cc(OCc3ccccc3F)ccc12	-8	8	6	-1	-2	1
O=C(COc1cccc(NC(=O)c2cccs2)c1)c1ccc(F)cc1	-16	-8	-4	13*	10	0
CCOC(=O)C(=O)C1=CN(Cc2ccccc2)C=C(C#N)C1	-10	0	-2	-1	6	-9
Cc1ccc(NC(=O)CSc2ccccc2NC(=O)c2ccccc2Cl)cc1Cl	3	6	11	11*	15	-4
C#CCOCCOCCOCCNc1nc(N2CCN(C(=O)[C@H]([C@@H](C)CC)n3cc([C@@H](N)CC(C)C)nn3)CC2)nc(N2CCN(C(=O)[C@H](CCCCN)n3cc([C@@H](N)CC(C)C)nn3)CC2)n1	7	6	6	10*	/	-4
SMILES	dFosB act	EBNA-1 inhibitor	ZTA DNA inh	GRIN3A LBD mod	Rpn11 inh	TPT1 inhibitor
Cc1cnc(NC(=O)C(C)N2CCN(C)CC2)s1 (stereo unspecified)	0	-11	8	0	6	0
Cc1ccc(NC(=O)CN2C(=O)CCS(=O)(=O)c3ccccc32)cc1Cl	-11	-7	12	15*	-2	0
Cc1cc(C(=O)Nc2cccc3ccccc23)c(C)o1	7	8	14	1	2	4
CC(C)(C)OC(=O)N1CCC(c2c(C(=O)NC3CC3)cnn2-c2ccc(Cl)cc2)CC1	-9	-1	-6	-1	8	2
O=C(Cc1c(F)c(F)c(F)c(F)c1F)Nc1nc(-c2ccccc2)cs1	-2	-11	-19	12*	-3	-2
Cc1[nH]c2ccccc2c1C1=NNC(=Nc2ccc(F)cc2)SC1	0	10	-13	12*	8	-1
Cc1c(C(=O)NCc2cccs2)oc2ccc(Br)cc12	-3	-2	-8	-8	1	-2
Clc1ccc2[nH]cc(-c3nnnn3-c3ccc4ccccc4c3)c2c1	-5	6	11	29*	6	0
CCOC(=O)c1ccc(-c2ccc(/C=N/NC(=O)CN(c3ccccc3Br)S(C)(=O)=O)o2)cc1	-1	14	-8	12*	3	0
CCOc1ccc(NC(=O)CN(C)CC(=O)Nc2ccccc2SC)cc1OCC	-11	6	7	18*	-6	-1
COc1ccc(NC(=O)CSc2nc3ccccc3nc2N2CCOCC2)c(OC)c1	-13	2	-1	-1	5	-1
O=C(O)c1c(C(=O)O)c(-c2ccc(Br)cc2)n2c1CSC2	-3	6	2	14*	4	1
COc1ccc2[nH]c3c(c2c1)CCN1C(=O)C(CC(=O)NCc2cccc(C(F)(F)F)c2)C[C@H](C(=O)N(C(C)C)C(C)C)[C@@]31C (stereo partly specified)	-5	/	/	-9	6	/
COc1cccc(C=Nc2ccc(C)c(F)c2)c1O	2	14	-14	13*	-8	0
O=C1C2C3CC(C2C(=O)N1c1cccc(Cl)c1)[C@H](O)C3O (stereo partly specified)	-1	12	2	3	-8	-6
C=CCN1C(=O)/C(=C/c2ccc(OC(C)=O)c(OCC)c2[N+](=O)[O-])SC1=S	-12	/	/	4	79*	/
CCOC(=O)CSc1nnc(Cc2ccccc2)n1-c1cccc(Cl)c1	-6	-2	6	733*	-15	0
COc1ccc(CN(C)C(=O)c2ccc(Cl)c(S(=O)(=O)NCc3cccnc3)c2)cc1F	-6	/	-22	3	-4	/
COCCCNc1nc(-c2ccc(Cl)cc2)nc2ccccc12	-19	1	13	12*	5	-2
CCOc1ccccc1N1CCN(S(=O)(=O)c2cc(C)ccc2OC)CC1	-10	-4	5	37*	-2	-3
COc1ccccc1CNC(=O)COC(=O)CCC(=O)c1cccs1	-8	5	-2	-2	-4	-1
Cc1ccc(S(=O)(=O)N(C)C)cc1NC(=S)NNC(=O)C(N)=O	3	-6	1	-2	7	-5
CCN1CCc2c(sc(NC(=O)CN3C(=O)c4ccccc4C3=O)c2C(N)=O)C1	11	-5	-5	-1	5	1
COc1ccc(-c2cc(C(F)(F)F)nc(N3CCCCCC3)n2)cc1	0	-3	0	-1	-4	2
CC1CCN(CC(=O)Nc2nc(-c3ccccc3)cs2)CC1	-3	-5	-1	0	0	1
Cc1ccc2nc(NC(=O)CN3C(=O)NC4(CCCCC4)C3=O)sc2c1	-10	6	15	0	0	2
